According to PubChem BioAssay AID504465 (National Center for Advancing Translational Sciences (NCATS), 2011):
In all, about 2,100 compounds went through this assay and about 210 (10%) were called active. Roughly 53% stayed inconclusive and do not appear here. The call rests on the fitted dose curve; in most records, active means well fitted inhibition curve with a large enough effect; inconclusive means small, poorly fitted or top-dose-only effect, or effect the other way; inactive means no such curve, though single readings can be large or run the other way. The list shows a part of the results.

Test: IN Cell qHTS Assay for Inhibitors of the mTORC1 Signaling Pathway in MEF (Tsc2-/-, p53-/-) Cells: Sytravon; further: nearly all actives have a fitted effect of over 60% in size
Conditions: phospho-rpS6 immunofluorescence, 24 h; series mostly up to 38.3 µM
Procedure, shortened: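 Immunofluorescence of rpS6 phosphorylation (Ser235/236) in mouse embryonic fibroblasts lacking Tsc2 and p53, after 24 h compound exposure; Hoechst-normalized signal imaged, each well scored as % active cells relative to rapamycin (7.5 nM) and DMSO controls.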
Potency means the concentration at half of the fitted maximal effect.

Potency, active:
COc1ccc(CNc2oc(COc3cccc(C)c3)nc2C#N)cc1 3.69 µM
CCOc1ccc(NC(=O)CSc2oc(-c3ccc(F)cc3)nc2S(=O)(=O)c2ccc(C)cc2)cc1 2.33 µM
Cc1nn(CCCC(=O)NCCc2ccc(Cl)cc2)c(=O)c2c1sc1ccccc12 11.7 µM
Cc1ccc(CNC(=O)Cn2c(SCC(=O)Nc3ccc(F)cc3)nc3ccccc32)cc1 5.21 µM

Potency, inactive:
COc1ccc(-c2ccc(CNc3ccc4[nH]c(=O)[nH]c4c3)o2)cc1Cl
CCOc1ccc(OCC)c(NC(=O)C(NS(=O)(=O)c2cccs2)c2ccccc2)c1 (stereo unspecified)
CC1CCN(C(=O)CN2c3ccc(C(C)C)cc3-c3ccccc3S2(=O)=O)CC1
CCOC(=O)c1c(C)oc2nc(C)nc(NCc3ccc(Cl)cc3)c12
COc1cc2c(cc1OC)n(CC(=O)c1ccc(F)cc1)c(=O)n1nc(CCn3nc(C)cc3C)nc21
Oc1c(C(Nc2ccccn2)c2ccccc2F)ccc2cccnc12 (stereo unspecified)
Cc1cc(=O)n2nc(N3CCC(C(=O)NCc4ccc(Cl)cc4)CC3)sc2n1
CCOc1ccc(C2=C(C(C)=O)Sc3nnc(C)n3N2C(C)=O)cc1
COc1cccc(C2C(C(N)=O)=C(C)Nc3nc(CCCO)nn32)c1 (stereo unspecified)
O=C(CSc1nc(-c2ccccc2)[nH]c1-c1ccccc1)Nc1ccc2c(c1)OCO2
CCOc1ccc(N2C(=O)c3[nH]nc(-c4ccc(OC)cc4)c3C2c2cccs2)cc1 (stereo unspecified)
COc1c(C)cc(Br)cc1C(=O)Nc1ccc(-c2nc3ncccc3o2)cc1
CCc1ccccc1NC(=O)CCNS(=O)(=O)c1ccc2c(c1)CCN2C(=O)C1CC1
CC(C)c1ccc(CNCCSc2nnnn2C)cc1
COc1ccc(C)cc1NC(=O)c1cc(S(=O)(=O)N2CCN(c3cccc(C)c3C)CC2)ccc1F
Cc1nn(C)c2c1c(C(F)(F)F)cc(=O)n2CC(=O)N1CCC(C)CC1
CC(C)CN(CC(C)C)c1nnc(NC(=O)Nc2cccc(C(F)(F)F)c2)s1
CCOc1cccc(NC(=O)CSc2ncc(-c3ccc(Cl)cc3)[nH]2)c1
CCCn1c(=O)sc2cc(NC(=O)c3ccc(OC)c(Br)c3)ccc21
COc1ccccc1CNS(=O)(=O)c1ccc(-c2cnc(C3CC3)o2)cc1
COc1ccc(OC2CCN(S(=O)(=O)c3ccc(OC)cc3)CC2)cc1
CCOc1ccc(OCC)c(NS(=O)(=O)c2ccc(-c3coc(C)n3)cc2)c1
